We go through 40 molecules from PubChem BioAssay (NCATS).

Results filed as inconclusive are left out. Values without a mark were called inactive. Activity calls are given as the source filed them. Calls follow the shape of the dose curve; as a rule, active = well fitted cell-killing curve with a large enough effect; inconclusive = small, poorly fitted or top-dose-only effect, or effect the other way; inactive = no such curve, though single readings can be large or run the other way. Bridge positions count the residues as written; N and C are the ends. Square brackets hold non-standard residues; d marks the D form. Peptide text beside a SMILES is read from it. * marks the point of attachment. ξ: configuration not given here. Octanoyl(6-Me) = CCC(C)CCCCC(=O)*; ξThr(3R) = C[C@@H](O)C(N)C(=O)O; dDab = NCC[C@@H](N)C(=O)O; Dab = NCC[C@H](N)C(=O)O
Potency is read from the fitted curve at half-maximal effect.

The test is described as follows: Quantitative highthroughput screen to assess conditional lethalithy of SEM cells grown in RPMI1640 with dialyzed fetal bovine serum (RPMI+ds) (AID 1963884). Also: nearly all actives have a fitted effect of over 35% in size. Conditions: SEM B-ALL cells, RPMI+dialyzed FBS, CellTiter-Glo viability, 48 h; series mostly up to 45.8 µM; viability: at the top concentration. The source says: Assay Provider: Jason Cantor Ph.D.
Department of Biochemistry
University of Wisconsin-Madison, Madison, WI, USA
Chemical screening studies have identified drug sensitivities across hundreds of cancer cell lines but most putative therapeutics fail to translate. Discovery and development of drug candidates in models that more accurately reflect nutrient levels in human blood is a major challenge. Here we performed high-throughput screens in conventional versus Human Plasma-Like Medium (HPLM) to identify compounds that were "missed" when screening using the artificial culture condition. Sets of conditional anticancer compounds spanned phases of clinical development and included non-oncology drugs were assessed. […] We also traced conditional phenotypes for several chemotherapeutics to availability of HPLM-specific metabolites and confirmed others for compounds whose reported targets are encoded by nonessential genes. Our findings establish generalizable strategies for exploiting conditional lethality in HPLM to reveal therapeutic candidates and mechanisms of action in cancer cells.
Described herein are the results of each viability screens against three cell lines: NOMO1 (an acute myeloid leukemia cell line); P12-Ichikawa (a T-cell acute lymphoblastic leukemia); and SEM (a B-cell ALL). Each assay was screened using 3 different cell culture media: homemade human plasma-Like medium with 10% dialyzed fetal bovine serum (HPLM+ds); RPMI1640 with 10% untreated FBS and 5mM glucose (RPMI+s); and RPMI1640 with 10% dialyzed fetal bovine serum and 5 mM glucose (RPMI+ds).
PROTOCOL TABLE (as described by Inglese J, Shamu CE and Guy RK. 2007)
SEQUENCE No. (e.g., 1, 2, 3, etc.); […] (e.g., Cells, Incubation, Reagent, etc.); VALUE and DESCRIPTION.
1; Cells; 5 uL; white, solid bottom 1536-well Greiner assay plate.
2; Compounds; 23 nL; Kalypsis pin tool (Wako USA) equipped with a 1536-well pin head to transfer to the assay plates.
3; Incubation; 48 hours; 37C incubation.
4; Reagent; 3 uL; CellTiter Glo (Promega).
5; Incubation; 5 min, room temperature
6; Detection; Luminescence, Viewlux PerkinElmer.
NOTES (numbers refer to Sequence numbers above)
1. Briefly, 5 ul of cell reagent was dispensed using a Multidrop Combi Dispenser. The NOMO1 and SEM cells were plated at 500 cells/well and the P12-Ichikawa line at 1000 cells/well.
2. After seeding the cells, 23 nL of MIPE 4.1 library compounds (in DMSO) were added to each plate using a Kalypsys 1536 Pintool dispenser. Bortezomib at final concentration of […] and DMSO were added to each plate as positive and negative controls respectively. For each screen, MIPE 4.1 compounds were added over an eleven-point concentration range […] in 3-fold dilutions.
3. Each plate was covered with a stainless steel gasketed lid to prevent evaporation and incubated for 48 hour at 37C, 95% relative humidity, and 5% CO2.
4-5. Three microliter CellTilter-GloTM luminescent substrate mix (Promega) reagent was added to the assay plate and incubated at room temperature for 5 min.
6. The luminescence signal was measured using a ViewLux (PerkinElmer) multiplate reader with a 2 second exposure time per plate. Data for each compound were normalized as percent viability such that measurements for DMSO and the empty well controls in each plate were defined as 100% and 0%, respectively.
For the molecule `CC(C)(C)[N+]([O-])=Cc1ccc(S(=O)(=O)O)cc1S(=O)(=O)O`, the viability – broadly, a read-out of living cells in per cent, often relative to untreated cells – is 103%.
Same read-out and setting: the same measure for `C[C@]12CCC3=C4CCC(=O)C=C4CC[C@@H]3[C@H]1CC[C@@]2(O)CC#N`: 102%; for `C[N+]1(C)[C@@H]2C[C@@H](OC(=O)C(O)(c3cccs3)c3cccs3)C[C@H]1[C@@H]1O[C@@H]12`: 92.8%.
Take `CCOc1ccn(-c2ccc(F)cc2)c(=O)c1C(=O)Nc1ccc(Oc2ccnc(N)c2Cl)c(F)c1`: the Potency is 2.09 µM (active).
Same read-out and setting: the same measure for `Cn1cc(CNCC2CCN(c3ncc(C(=O)NO)cn3)CC2)c2ccccc21`: 0.132 µM (active).
For `O=C(O)c1cc(O)c2c(c1)C(=O)c1cccc(O)c1C2=O`, the “viability” value was 90.4% [at 92.2 µM].
As for `CC[C@@]1(O)C[C@H](O[C@H]2C[C@H](N(C)C)[C@H](O[C@H]3C[C@H](O)[C@H](O[C@H]4CCC(=O)[C@H](C)O4)[C@H](C)O3)[C@H](C)O2)c2c(cc3c(c2O)C(=O)c2c(O)cccc2C3=O)[C@@H]1C(=O)OC`, the Potency is 0.0662 µM (active).
Still for that read-out and setting: the same measure for `CS(=O)c1ccc(-c2nc(-c3ccc(F)cc3)c(-c3ccncc3)[nH]2)cc1` (stereo not given): 5.4 µM (active); for `O=C1c2ccccc2-[n+]2ccc3c([nH]c4ccccc43)c21`: 3.32 µM (active).
For the molecule `C[C@H]1Oc2cc(cnc2N)-c2c(nn(C)c2C#N)CN(C)C(=O)c2ccc(F)cc21`, the “viability” value is 100%.
On the same count and under the same terms, as for `O=C(O)[C@H](CC(=O)N1C[C@@H]2CCCC[C@H]2C1)Cc1ccccc1`, the figure is 111%; as for `O=C(O)C1=NC(C(=O)O)CC(C=CN2c3cc(O)c(OC4OC(CO)C(O)C(O)C4O)cc3CC2C(=O)O)=C1` (stereo not given), 98.5%; as for `NC[C@H]1O[C@H](O[C@H]2[C@@H](O)[C@@H](O[C@H]3O[C@H](CO)[C@@H](O)[C@H](N)[C@@H]3O)[C@H](N)C[C@@H]2N)[C@H](N)C[C@H]1O`, 110%.
The same measure, in the same setting: as for `C[C@]12CC[C@H](O)CC1=CCC1C2CC[C@]2(C)C(n3cnc4ccccc43)=CCC12` (stereo not given in full), the figure is 99.8%; as for `Cc1csc(NC(=O)c2sc3nc4c(c(C(F)(F)F)c3c2N)CCC4)n1`, 86.2%.
As to `O=C(NCc1ccccc1)c1csc(Nc2ccncn2)n1`, the Potency was 1.66 µM (active).
On to `Cc1[nH]c(=O)c(C#N)cc1-c1ccncc1`, for which the “viability” value was 100%.
Consider `CC1(O)CC(c2nc(-c3ccc4ccc(-c5ccccc5)nc4c3)c3c(N)nccn23)C1` (stereo not given), for which the Potency was 2.35 µM (active).
On to `O=C(O)c1cc(=O)[nH]c(=O)[nH]1`, for which the “viability” value is 99.1%.
Same read-out and setting: the same measure for `CN1CCC(COc2cnc(-c3cccc(Cn4nc(-c5cccc(C#N)c5)ccc4=O)c3)nc2)CC1`: 95.8%.
On the same count and under the same terms, as for `COc1ccc(-c2ccc3cc(C(=O)O)ccc3c2)cc1C12CC3CC(CC(C3)C1)C2`, the figure is 94.2%.
Same read-out and setting: as for `Cc1ccccc1N1C(=O)c2cc(S(N)(=O)=O)c(Cl)cc2NC1C` (stereo not given), the figure is 95.3%; as for `CCCCOCCOc1nc(-c2ccc(C(=O)O)c(F)c2)sc1C`, 107%.
As to `CC(C)c1onc(-c2c(Cl)cccc2Cl)c1COc1ccc(C=Cc2cccc(C(=O)O)c2)c(Cl)c1`, the “viability” value is 84.4%.
With `CNC(=O)c1ccc2c(C(=Nc3cccc(CN(C)C)c3)c3ccccc3)c(O)[nH]c2c1`, the Potency is 1.32 µM (active).
On to `CNc1nccc(-c2cccnc2Oc2cc(C(=O)Nc3cccc(C(F)(F)F)c3)ccc2C)n1`, for which the “viability” value was 87.2%.
Still for that read-out and setting: the same measure for `CCC(C)CCCCC(=O)N[C@@H](CCN)C(=O)NC(C(=O)N[C@H](CCN)C(=O)N[C@@H]1CCNC(=O)C([C@@H](C)O)NC(=O)[C@@H](CCN)NC(=O)[C@@H](CCN)NC(=O)[C@@H](CC(C)C)NC(=O)[C@H](Cc2ccccc2)NC(=O)[C@H](CCN)NC1=O)[C@@H](C)O` (stereo partly drawn) ({Octanoyl(6-Me)}-[Dab][ξThr(3R)][dDab][dDab][Dab]F[dL][dDab][dDab][ξThr(3R)]; lactam 4-C): 113%.
On to `O=c1[nH]c(=O)n([C@H]2C[C@@H](O)[C@@H](CO)O2)cc1C(F)(F)F`, for which the Potency is 1.87 µM (active).
Still for that read-out and setting: the same measure for `Cn1cc(C2=C(c3c4n(c5ccccc35)CCC(CN)C4)C(=O)NC2=O)c2ccccc21` (stereo not given): 11.8 µM (active).
With `COc1ccc(CCC(=O)Nc2nc3ccc(Cl)cc3s2)cc1OC`, the “viability” value was 109%.
For the molecule `C[C@@H]1O[C@@H](O[C@H]2CC[C@@]3(C)[C@H](CC[C@@H]4[C@H]3C[C@@H](O)[C@]3(C)[C@@H](C5=CC(=O)OC5)CC[C@]43O)C2)C[C@H](O)[C@@H]1O[C@H]1C[C@H](O)[C@H](O[C@H]2C[C@H](O)[C@@H](O)[C@@H](C)O2)[C@H](C)O1` (stereo in doubt), the Potency was 0.27 µM (active).
For `O=C(Nc1cc(C(F)(F)F)cc(C(F)(F)F)c1)c1cc(Cl)ccc1O`, the Potency was 4.18 µM (active).
The same measure, in the same setting: the same measure for `COc1cc2c(cc1OC)CN(CCc1ccc(NC(=O)c3cccc4c(=O)c5cccc(OC)c5[nH]c34)cc1)CC2`: 0.935 µM (active); for `CN[C@@H]1C[C@H]2O[C@@](C)([C@H]1OC)n1c3ccccc3c3c4c(c5c6ccccc6n2c5c31)C(=O)N[C@H]4O`: 0.526 µM (active).
On the same count and under the same terms, the same measure for `Cn1c(=O)c(F)c(Nc2ccc(I)cc2F)c2c(=O)n(C[C@@H](O)CO)cnc21`: 2.09 µM (active).
As for `Cc1c(C(=O)NN2CCCCC2)nn(-c2ccc(Cl)cc2Cl)c1-c1ccc(Cl)cc1`, the “viability” value was 74.8%.
On to `C=CC(=O)Nc1cccc(Oc2nc(Nc3ccc(N4CCN(C)CC4)cc3)ncc2Cl)c1`, for which the Potency was 1.87 µM (active).
Regarding `COc1cccc(-c2cc(=O)c3ccccc3o2)c1N`, the “viability” value is 109%.
As to `O=C1C(Cl)=C(NCCN2CCOCC2)C(=O)c2ncccc21`, the Potency is 7.43 µM (active).
For `CCc1ccc(CCOc2ccc(CC3SC(=O)NC3=O)cc2)nc1` (stereo not given), the “viability” value is 105%.
